Experimental findings from article PMC7862700, “An all-to-all approach to the identification of sequence-specific readers for epigenetic DNA modifications on cytosine” are described below.

Holding throughout (test): DAPPL (digital affinity profiling via proximity ligation, sequencing); 10 mM Tris-HCl pH 7.5, 50 mM NaCl, 1 mM DTT, 4% glycerol, room temperature, 30 min; GST-TFs on glutathione beads, 16-mer random dsDNA library, 0.1% formaldehyde crosslink after washing; high values mean tight binding
Conditions in all cases: protein: recombinant; tags: N-terminal GST; dsDNA, one strand shown

In one assay the target is T1, FLI1 (Homo sapiens, UniProt Q01543 1-452).
T1 sequence: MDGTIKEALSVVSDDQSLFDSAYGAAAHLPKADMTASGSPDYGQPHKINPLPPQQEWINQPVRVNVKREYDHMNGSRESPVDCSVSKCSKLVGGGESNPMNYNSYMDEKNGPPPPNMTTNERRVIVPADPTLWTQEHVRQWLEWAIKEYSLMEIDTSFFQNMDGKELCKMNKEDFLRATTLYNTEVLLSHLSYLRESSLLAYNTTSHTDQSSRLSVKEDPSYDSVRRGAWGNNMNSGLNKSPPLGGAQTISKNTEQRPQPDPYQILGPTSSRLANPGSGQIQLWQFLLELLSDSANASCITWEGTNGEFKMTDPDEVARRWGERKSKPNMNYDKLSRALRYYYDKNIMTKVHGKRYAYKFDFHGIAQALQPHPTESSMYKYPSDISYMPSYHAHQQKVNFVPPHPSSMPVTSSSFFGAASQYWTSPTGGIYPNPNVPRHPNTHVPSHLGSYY
Summed up:
(§1)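 A tag-only sample was pooled with DNA-barcoded human transcription factors that had been expressed in yeast as GST fusions and captured on glutathione beads. The pools were incubated for 30 min at room temperature with 200 nmole of a random double-stranded 16-mer DNA library in Tris/NaCl/DTT/glycerol buffer, then washed, crosslinked with 0.1% formaldehyde, proximity-ligated (BsaI/T4 ligase, 1 h, 37 °C), PCR-amplified and sequenced on an Illumina NextSeq500. Binding signal is each hexamer's read frequency for a factor divided by its frequency for the tag-only sample.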

A further assay deals with T2, ELK1 (Homo sapiens, UniProt P19419 1-428).
T2 sequence: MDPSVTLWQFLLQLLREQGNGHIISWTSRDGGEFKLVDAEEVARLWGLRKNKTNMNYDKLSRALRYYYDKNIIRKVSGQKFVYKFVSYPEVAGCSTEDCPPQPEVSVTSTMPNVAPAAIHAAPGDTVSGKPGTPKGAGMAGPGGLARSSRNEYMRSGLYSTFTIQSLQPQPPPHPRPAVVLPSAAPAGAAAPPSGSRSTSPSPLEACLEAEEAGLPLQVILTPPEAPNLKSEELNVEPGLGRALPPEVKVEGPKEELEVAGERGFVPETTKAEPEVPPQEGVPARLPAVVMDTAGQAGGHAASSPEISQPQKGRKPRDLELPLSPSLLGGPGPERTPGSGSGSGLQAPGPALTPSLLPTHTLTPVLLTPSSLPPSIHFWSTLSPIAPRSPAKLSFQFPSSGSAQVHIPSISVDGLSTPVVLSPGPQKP
Summed up:
as §1

In another assay the target is T3, GABPA (Homo sapiens, UniProt Q06546 1-454).
T3 sequence: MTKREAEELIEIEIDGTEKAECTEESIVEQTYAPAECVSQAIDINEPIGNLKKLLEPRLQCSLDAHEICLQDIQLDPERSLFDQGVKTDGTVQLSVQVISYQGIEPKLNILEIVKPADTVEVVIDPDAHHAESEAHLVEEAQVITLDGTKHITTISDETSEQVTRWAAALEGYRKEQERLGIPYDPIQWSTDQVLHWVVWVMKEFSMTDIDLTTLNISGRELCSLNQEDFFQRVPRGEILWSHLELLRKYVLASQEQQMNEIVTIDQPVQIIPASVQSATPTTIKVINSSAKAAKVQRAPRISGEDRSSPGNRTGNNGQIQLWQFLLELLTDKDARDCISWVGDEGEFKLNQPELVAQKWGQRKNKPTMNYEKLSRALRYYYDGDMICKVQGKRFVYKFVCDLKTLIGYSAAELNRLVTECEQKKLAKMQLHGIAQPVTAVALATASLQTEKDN
Summed up: as §1

The next assay has as its target T4, ERG (Homo sapiens, UniProt P11308 1-479).
T4 sequence: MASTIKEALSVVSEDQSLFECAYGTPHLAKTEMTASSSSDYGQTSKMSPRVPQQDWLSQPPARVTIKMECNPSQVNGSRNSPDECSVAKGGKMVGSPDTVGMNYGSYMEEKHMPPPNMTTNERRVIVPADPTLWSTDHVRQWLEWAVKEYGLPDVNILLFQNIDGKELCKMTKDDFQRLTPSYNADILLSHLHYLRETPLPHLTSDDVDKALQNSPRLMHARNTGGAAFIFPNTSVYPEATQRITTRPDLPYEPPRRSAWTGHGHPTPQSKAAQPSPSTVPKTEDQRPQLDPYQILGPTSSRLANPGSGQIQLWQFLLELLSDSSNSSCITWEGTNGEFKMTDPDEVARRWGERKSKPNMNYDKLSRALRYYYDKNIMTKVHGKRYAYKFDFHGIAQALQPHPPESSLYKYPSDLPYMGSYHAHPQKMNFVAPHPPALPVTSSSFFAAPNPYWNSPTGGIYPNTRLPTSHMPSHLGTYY
The method in brief:
as §1

A further assay concerns the target ELF1 (Homo sapiens, UniProt P32519 1-619). Summed up:
as §1

The target of another assay is T5, EHF (Homo sapiens, UniProt Q9NZC4 1-300).
T5 sequence: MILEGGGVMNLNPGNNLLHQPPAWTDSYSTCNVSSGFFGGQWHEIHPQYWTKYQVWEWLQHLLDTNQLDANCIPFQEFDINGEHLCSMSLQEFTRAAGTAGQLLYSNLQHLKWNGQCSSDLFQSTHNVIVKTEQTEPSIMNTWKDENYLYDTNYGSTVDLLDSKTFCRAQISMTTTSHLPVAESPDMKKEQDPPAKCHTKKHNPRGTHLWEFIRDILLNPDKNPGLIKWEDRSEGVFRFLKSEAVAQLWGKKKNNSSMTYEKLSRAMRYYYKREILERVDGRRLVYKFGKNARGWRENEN
The method in brief: as §1

Another assay has as its target SPI1 (Homo sapiens, UniProt P17947 1-270). Summed up: as §1
The target in a further assay is SPIB (Homo sapiens, UniProt Q01892 1-262). The method in brief:
as §1

The target in a further assay is T6, FEV (Homo sapiens, UniProt Q99581 1-238).
T6 sequence: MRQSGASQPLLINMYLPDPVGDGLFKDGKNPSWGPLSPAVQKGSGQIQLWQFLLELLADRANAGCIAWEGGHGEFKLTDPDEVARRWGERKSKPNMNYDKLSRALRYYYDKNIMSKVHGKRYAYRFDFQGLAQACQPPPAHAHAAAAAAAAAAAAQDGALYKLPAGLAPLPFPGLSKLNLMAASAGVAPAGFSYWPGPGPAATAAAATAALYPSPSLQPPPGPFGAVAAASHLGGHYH
Summed up:
as §1

A further assay concerns the target ETV5 (Homo sapiens, UniProt P41161 1-510). Summed up: as §1
In another assay the target is ELF4 (Homo sapiens, UniProt Q99607 1-663). Summed up:
as §1

For another assay, the target named is ETV1 (Homo sapiens, UniProt P50549 1-477). The method in brief: as §1
Chain of ETV1 (P50549 whole entry): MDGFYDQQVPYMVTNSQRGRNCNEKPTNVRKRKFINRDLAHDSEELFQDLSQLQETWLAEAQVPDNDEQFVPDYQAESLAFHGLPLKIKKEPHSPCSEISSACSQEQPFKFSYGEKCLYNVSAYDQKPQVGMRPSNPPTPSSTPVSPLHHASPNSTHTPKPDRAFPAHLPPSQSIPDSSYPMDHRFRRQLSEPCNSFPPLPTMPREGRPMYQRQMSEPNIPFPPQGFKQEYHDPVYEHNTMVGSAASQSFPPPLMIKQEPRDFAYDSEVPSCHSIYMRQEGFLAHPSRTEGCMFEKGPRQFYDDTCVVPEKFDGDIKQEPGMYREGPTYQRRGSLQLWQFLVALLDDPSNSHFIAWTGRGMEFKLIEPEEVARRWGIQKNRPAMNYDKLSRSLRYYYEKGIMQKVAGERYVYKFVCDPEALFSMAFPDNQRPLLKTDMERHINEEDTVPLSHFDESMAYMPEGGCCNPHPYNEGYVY
The next assay concerns the target T7, ERF (Homo sapiens, UniProt P50548 1-548).
T7 sequence: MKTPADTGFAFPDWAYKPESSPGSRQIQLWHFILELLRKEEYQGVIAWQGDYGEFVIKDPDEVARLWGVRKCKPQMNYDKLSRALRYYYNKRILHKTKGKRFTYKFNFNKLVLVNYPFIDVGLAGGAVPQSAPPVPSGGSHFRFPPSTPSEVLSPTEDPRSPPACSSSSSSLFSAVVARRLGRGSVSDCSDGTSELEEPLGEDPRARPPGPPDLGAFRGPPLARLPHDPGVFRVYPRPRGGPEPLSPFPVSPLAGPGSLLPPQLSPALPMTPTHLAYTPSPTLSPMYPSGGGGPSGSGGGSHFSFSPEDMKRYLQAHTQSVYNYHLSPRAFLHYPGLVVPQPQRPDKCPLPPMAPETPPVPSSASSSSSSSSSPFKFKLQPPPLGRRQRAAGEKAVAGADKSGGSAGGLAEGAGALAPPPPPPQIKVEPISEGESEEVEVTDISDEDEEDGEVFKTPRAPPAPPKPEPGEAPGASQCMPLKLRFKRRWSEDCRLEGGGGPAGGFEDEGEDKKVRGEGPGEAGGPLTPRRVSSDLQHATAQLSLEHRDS
Summed up: as §1

Another assay concerns the target T8, ETV3L (Homo sapiens, UniProt Q6ZN32 1-361).
T8 sequence: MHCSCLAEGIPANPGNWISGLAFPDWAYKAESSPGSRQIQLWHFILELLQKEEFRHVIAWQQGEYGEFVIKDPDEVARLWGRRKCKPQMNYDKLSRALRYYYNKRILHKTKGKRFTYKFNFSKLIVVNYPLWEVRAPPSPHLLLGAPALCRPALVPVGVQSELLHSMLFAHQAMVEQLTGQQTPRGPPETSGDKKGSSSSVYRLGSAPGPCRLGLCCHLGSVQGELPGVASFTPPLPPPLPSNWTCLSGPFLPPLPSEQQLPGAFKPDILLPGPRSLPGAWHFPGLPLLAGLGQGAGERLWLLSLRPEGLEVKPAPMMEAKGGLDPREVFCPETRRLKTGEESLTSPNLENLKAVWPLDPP
The method in brief:
as §1

Another assay addresses T9, ETS2 (Homo sapiens, UniProt P15036 1-469).
T9 sequence: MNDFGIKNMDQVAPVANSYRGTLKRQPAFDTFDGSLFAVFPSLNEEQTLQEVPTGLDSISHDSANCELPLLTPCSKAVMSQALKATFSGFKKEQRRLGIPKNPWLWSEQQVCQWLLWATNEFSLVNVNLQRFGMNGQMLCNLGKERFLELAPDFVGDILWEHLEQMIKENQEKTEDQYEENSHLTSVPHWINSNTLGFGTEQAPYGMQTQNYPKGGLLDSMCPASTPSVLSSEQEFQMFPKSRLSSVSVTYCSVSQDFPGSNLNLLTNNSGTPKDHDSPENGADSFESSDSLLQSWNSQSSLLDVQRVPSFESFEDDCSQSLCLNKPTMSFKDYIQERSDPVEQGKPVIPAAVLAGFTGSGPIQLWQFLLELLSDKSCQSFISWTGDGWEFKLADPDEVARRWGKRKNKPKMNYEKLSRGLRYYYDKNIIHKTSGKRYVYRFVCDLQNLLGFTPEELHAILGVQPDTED
Summed up: as §1

For a further assay, the target named is T10, SPDEF (Homo sapiens, UniProt O95238 1-335).
T10 sequence: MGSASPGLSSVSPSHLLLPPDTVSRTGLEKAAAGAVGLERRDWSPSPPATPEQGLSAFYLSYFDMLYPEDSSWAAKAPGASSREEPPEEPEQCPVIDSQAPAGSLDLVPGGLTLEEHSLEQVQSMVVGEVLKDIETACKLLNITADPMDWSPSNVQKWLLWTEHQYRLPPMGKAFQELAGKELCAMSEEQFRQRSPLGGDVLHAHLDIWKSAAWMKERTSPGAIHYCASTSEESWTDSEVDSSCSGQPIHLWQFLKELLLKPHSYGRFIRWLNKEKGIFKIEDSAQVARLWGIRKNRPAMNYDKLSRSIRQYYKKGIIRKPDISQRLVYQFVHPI
The method in brief: as §1

The next assay concerns the target T11, ELF5 (Homo sapiens, UniProt Q9UKW6-2 1-255).
T11 sequence: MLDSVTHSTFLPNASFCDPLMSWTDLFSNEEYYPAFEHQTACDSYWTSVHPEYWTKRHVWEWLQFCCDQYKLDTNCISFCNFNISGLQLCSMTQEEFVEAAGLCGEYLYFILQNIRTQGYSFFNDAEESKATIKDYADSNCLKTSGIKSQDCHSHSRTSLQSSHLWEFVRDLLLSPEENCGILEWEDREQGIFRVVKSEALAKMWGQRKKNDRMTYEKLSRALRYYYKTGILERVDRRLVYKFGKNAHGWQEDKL
Summed up:
as §1

The next assay deals with T12, ETV3 (Homo sapiens, UniProt P41162-2 1-143).
T12 sequence: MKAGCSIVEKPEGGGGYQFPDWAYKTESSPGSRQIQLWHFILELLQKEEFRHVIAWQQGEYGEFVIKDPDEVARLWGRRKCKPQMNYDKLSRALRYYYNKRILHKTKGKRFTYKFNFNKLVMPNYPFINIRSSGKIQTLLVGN
The method in brief: as §1

The next assay has as its target ETV6 (Homo sapiens, UniProt P41212 1-452). Summed up: as §1

Chain of ELF4 (Q99607 whole entry): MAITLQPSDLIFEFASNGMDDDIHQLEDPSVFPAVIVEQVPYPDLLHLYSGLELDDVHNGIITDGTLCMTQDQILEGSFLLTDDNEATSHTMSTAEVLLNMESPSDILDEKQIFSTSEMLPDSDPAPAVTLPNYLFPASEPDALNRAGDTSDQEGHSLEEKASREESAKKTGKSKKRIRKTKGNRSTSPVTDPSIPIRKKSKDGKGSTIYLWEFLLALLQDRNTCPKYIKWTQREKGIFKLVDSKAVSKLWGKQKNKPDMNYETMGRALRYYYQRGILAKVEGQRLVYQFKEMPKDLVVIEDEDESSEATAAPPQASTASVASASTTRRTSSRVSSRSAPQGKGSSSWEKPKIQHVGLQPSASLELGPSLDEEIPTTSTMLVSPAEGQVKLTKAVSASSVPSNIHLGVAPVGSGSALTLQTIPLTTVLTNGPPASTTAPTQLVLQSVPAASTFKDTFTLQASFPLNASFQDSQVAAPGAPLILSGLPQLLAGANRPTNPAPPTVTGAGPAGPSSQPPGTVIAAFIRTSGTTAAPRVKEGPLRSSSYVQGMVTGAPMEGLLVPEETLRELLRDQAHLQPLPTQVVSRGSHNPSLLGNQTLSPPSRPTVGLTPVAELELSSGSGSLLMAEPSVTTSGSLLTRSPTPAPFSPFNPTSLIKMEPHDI
Chain of ELF1 (P32519 whole entry): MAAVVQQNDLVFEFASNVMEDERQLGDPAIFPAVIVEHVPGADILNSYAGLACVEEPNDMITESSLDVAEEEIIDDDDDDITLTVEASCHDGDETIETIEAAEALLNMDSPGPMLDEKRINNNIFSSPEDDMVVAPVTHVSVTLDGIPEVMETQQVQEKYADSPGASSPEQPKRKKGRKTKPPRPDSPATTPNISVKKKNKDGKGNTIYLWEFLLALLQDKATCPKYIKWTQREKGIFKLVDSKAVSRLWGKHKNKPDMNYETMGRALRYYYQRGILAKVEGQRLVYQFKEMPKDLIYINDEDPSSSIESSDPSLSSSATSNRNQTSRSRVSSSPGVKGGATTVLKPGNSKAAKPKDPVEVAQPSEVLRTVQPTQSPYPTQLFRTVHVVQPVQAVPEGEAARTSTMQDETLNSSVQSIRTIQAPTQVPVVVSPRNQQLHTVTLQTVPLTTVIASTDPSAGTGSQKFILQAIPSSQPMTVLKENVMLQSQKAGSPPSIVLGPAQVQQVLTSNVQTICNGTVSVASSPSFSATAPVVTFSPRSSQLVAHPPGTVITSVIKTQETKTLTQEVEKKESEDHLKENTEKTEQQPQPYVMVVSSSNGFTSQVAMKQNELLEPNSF
Chain of ETV5 (P41161 whole entry): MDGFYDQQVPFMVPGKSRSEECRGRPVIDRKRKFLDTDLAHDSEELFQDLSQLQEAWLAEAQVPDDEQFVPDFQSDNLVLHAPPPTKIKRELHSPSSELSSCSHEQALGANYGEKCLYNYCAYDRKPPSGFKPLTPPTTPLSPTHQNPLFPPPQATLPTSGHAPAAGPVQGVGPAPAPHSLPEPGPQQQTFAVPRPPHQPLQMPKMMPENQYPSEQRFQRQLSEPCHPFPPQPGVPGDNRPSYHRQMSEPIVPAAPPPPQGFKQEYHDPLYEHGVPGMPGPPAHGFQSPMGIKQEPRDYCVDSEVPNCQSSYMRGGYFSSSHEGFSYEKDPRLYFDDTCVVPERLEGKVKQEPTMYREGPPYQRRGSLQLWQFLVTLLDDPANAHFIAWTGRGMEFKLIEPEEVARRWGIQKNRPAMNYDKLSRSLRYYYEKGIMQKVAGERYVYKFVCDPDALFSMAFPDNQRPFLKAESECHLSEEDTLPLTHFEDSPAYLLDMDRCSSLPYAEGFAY
Chain of ETV6 (P41212 whole entry): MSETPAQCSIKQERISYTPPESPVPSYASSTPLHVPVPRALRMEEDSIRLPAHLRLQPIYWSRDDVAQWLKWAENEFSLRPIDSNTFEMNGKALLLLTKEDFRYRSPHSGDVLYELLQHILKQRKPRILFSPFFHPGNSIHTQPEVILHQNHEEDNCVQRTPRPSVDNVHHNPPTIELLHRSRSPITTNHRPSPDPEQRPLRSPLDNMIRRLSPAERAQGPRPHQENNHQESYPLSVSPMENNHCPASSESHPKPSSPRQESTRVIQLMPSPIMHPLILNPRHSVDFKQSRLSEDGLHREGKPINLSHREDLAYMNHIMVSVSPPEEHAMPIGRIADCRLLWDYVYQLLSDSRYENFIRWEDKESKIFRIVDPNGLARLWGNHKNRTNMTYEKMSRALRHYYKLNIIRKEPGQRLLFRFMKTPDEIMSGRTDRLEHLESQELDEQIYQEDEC
Chain of SPIB (Q01892 whole entry): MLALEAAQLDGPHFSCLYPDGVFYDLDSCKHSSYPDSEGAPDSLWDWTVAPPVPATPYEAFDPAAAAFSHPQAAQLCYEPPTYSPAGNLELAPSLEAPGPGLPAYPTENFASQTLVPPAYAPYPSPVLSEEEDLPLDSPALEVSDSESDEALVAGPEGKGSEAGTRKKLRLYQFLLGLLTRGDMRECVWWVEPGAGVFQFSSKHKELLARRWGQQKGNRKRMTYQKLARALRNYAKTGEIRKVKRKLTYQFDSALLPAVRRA

As to GCCTGC, the binding signal in the assay with FLI1 was 1.03 fold enrichment (6-mer frequency, TF over GST control); with ELK1 it was 1.13 fold enrichment (6-mer frequency, TF over GST control); with GABPA it was 1.07 fold enrichment (6-mer frequency, TF over GST control); in the assay with ERG, 1.03 fold enrichment (6-mer frequency, TF over GST control); with ELF1, 1.13 fold enrichment (6-mer frequency, TF over GST control); in the assay with EHF, 1.19 fold enrichment (6-mer frequency, TF over GST control). Moreover, the binding signal with SPI1 is 1.06 fold enrichment (6-mer frequency, TF over GST control); with SPIB, 1.18 fold enrichment (6-mer frequency, TF over GST control); in the assay with FEV, 1.11 fold enrichment (6-mer frequency, TF over GST control); in the assay with ETV5 it was 1.05 fold enrichment (6-mer frequency, TF over GST control); in the assay with ELF4, 1.06 fold enrichment (6-mer frequency, TF over GST control); in the assay with ETV1, 1.18 fold enrichment (6-mer frequency, TF over GST control). For the same sequence, the binding signal is 1.05 fold enrichment (6-mer frequency, TF over GST control) with ERF; 1.17 fold enrichment (6-mer frequency, TF over GST control) with ETV3L; 1.05 fold enrichment (6-mer frequency, TF over GST control) with ETS2; 1.02 fold enrichment (6-mer frequency, TF over GST control) with SPDEF; 1.09 fold enrichment (6-mer frequency, TF over GST control) with ELF5; 1.03 fold enrichment (6-mer frequency, TF over GST control) in the assay with ETV3. Besides, the binding signal with ETV6 is 1.05 fold enrichment (6-mer frequency, TF over GST control).
